Several values for one entry are separate records, joined by “and”; a condition that tells them apart may be missing. Equal values may be shown once. Records with an inconclusive call do not appear. A structure can be active in one record and inactive in another. Activity calls are given as the source filed them. Calls come from the whole dose curve; as a rule, active = well fitted curve in the direction sought with a large enough effect; inconclusive = small, poorly fitted or top-dose-only effect, or another doubt; inactive = no such curve, though single readings can be large; an effect the other way counts as inactive or inconclusive.
What was measured:
MKL-1 = test: qHTS assay to identify novel small-molecules to repurpose for Merkel cell carcinoma treatment (AID 1296009); settings: MCC and control cell lines, CellTiter-Glo viability, 72 h; series mostly up to 46 µM; note: nearly all actives have a fitted effect of over 60% in size
How it was run: (§1)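 Cell viability, measured as CellTiter-Glo luminescence, was normalized between DMSO and no-cell wells. The cells had been exposed to 8- or 11-point compound dilutions for 72 hr at 37 degree celsius.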

MKL-2 = test: as above; settings: MCC and control cell lines, CellTiter-Glo viability, 72 h; series mostly up to 46 µM
How it was run: as §1

NIH3T3 = test: as above; settings: MCC and control cell lines, CellTiter-Glo viability, 72 h; at 44.8 µM (top of the series) unless noted
How it was run: as §1

UISO = test: as above; settings: MCC and control cell lines, CellTiter-Glo viability, 72 h; series mostly up to 46 µM
How it was run: as §1

WaGa = test: as above; settings: MCC and control cell lines, CellTiter-Glo viability, 72 h; series mostly up to 46 µM
How it was run: as §1

C33A = test: Primary qHTS to identify gynecologic anti-cancer compounds using libraries of approved drugs and bioactive compounds (AID 1345084); settings: Gynecologic cancer cell panel viability, ATPlite luminescence, 48 h; series mostly up to 57.5 µM; note: nearly all actives have a fitted effect of over 55% in size
How it was run: (§2)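 Five-point cytotoxicity, 48 h drug exposure at 37 C, 5% CO2, on cells seeded 16 h beforehand. ATP content read by ATPlite luminescence.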

CAOV3 = test: as above; settings: Gynecologic cancer cell panel viability, ATPlite luminescence, 48 h; series mostly up to 57.5 µM
How it was run: as §2

CASKI = test: as above; settings: Gynecologic cancer cell panel viability, ATPlite luminescence, 48 h; series mostly up to 57.5 µM
How it was run: as §2

Es-2 = test: as above; settings: Gynecologic cancer cell panel viability, ATPlite luminescence, 48 h; series mostly up to 57.5 µM
How it was run: as §2

HeLa = test: as above; settings: Gynecologic cancer cell panel viability, ATPlite luminescence, 48 h; series mostly up to 57.5 µM
How it was run: as §2

Hek293T = test: as above; settings: Gynecologic cancer cell panel viability, ATPlite luminescence, 48 h, control line for the selectivity index; series mostly up to 57.5 µM
How it was run: as §2

JEG-3 = test: as above; settings: Gynecologic cancer cell panel viability, ATPlite luminescence, 48 h; series mostly up to 57.5 µM
How it was run: as §2

OV90 = test: as above; settings: Gynecologic cancer cell panel viability, ATPlite luminescence, 48 h; series mostly up to 57.5 µM
How it was run: as §2

PA-1 = test: as above; settings: Gynecologic cancer cell panel viability, ATPlite luminescence, 48 h; series mostly up to 57.5 µM
How it was run: as §2

SKOV3 = test: as above; settings: Gynecologic cancer cell panel viability, ATPlite luminescence, 48 h; series mostly up to 57.5 µM
How it was run: as §2

Tov-21-G = test: as above; settings: Gynecologic cancer cell panel viability, ATPlite luminescence, 48 h; series mostly up to 57.5 µM
How it was run: as §2

Tov112D = test: as above; settings: Gynecologic cancer cell panel viability, ATPlite luminescence, 48 h; series mostly up to 57.5 µM
How it was run: as §2

astro = test: Drug repurposing screens with cells derived from glioblastoma tumor samples (AID 1345199); settings: viability, ATP luminescence, 48 h; series mostly up to 45.9 µM; note: nearly all actives have a fitted effect of over 40% in size; note: potency is the fitted concentration of half-maximal effect
How it was run: (§3)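 Primary testing used CD133+ neurospheres from four GBM patients, seven concentrations, 48 h exposure and ATP-based viability; confirmation added three slower-growing patient lines.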

[1] = as above; settings: GBM patient neurospheres viability, ATP luminescence, 48 h
How it was run: as §3

[2] = qHTS assay to identify inhibitors of the type 1 interferon - major histocompatibility complex class I in skeletal muscle: Counter screen cell viability and HiBit confirmation (AID 1347412); settings: iHSKM muscle cells + IFN-b, HiBiT or CellTiter-Glo, 24 h, at 45.9 µM (top of the series); note: nearly all actives have a fitted effect of over 60% in size
How it was run: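 Duplicate plates, pinned identically: one read for HiBiT-tagged endogenous HLA-B luminescence, the other for ATP-content viability via CellTiter Glo. Cells were genome-engineered human myoblasts given 4 ng/ml IFN-b; compounds 12-pt, 1:3 from 46 uM final; 24 hr exposure.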

[3] = at 45.9 µM (top of the series), tumour line B
[4] = at 45.9 µM (top of the series), tumour line D
[5] = at 46.1 µM (top of the series), tumour line C
[6] = at 46 µM (top of the series), tumour line A
% is set by controls: 0 for no effect and ±100 for the full control effect.

c1cnc2cc3c(cc2n1)C1CNCC3C1
inactive: Potency (MKL-1) | Potency (MKL-2) | outcome (NIH3T3) | Potency (UISO) | Potency (WaGa) | Potency (C33A) | Potency (CAOV3) | Potency (CASKI) | Potency (Es-2) | Potency (HeLa) | Potency (Hek293T) | Potency (JEG-3) | Potency (OV90) | Potency (PA-1) | Potency (SKOV3) | Potency (Tov-21-G) | Potency (Tov112D) | Potency (astro)

CC1=C(C(=O)O)N2C(=O)[C@@H](NC(=O)[C@H](N)C3=CCC=CC3)[C@H]2SC1
inactive: Potency (MKL-1) | Potency (MKL-2) | outcome (NIH3T3) | Potency (UISO) | Potency (WaGa) | Potency (C33A) | Potency (CAOV3) | Potency (CASKI) | Potency (Es-2) | Potency (HeLa) | Potency (Hek293T) | Potency (JEG-3) | Potency (OV90) | Potency (PA-1) | Potency (SKOV3) | Potency (Tov-21-G) | Potency (Tov112D) | activity, negative = cell killing [1, 3] -8.4% | activity, negative = cell killing [1, 4] -14.2% | activity, negative = cell killing [1, 5] -3.66% | Potency (astro)

O=C1NC(=O)C(c2ccccc2[N+](=O)[O-])=C1Nc1ccc(O)c(Cl)c1
inactive: Potency (MKL-1) | Potency (MKL-2) | outcome (NIH3T3) | Potency (UISO) | Potency (WaGa)

Clc1ccc(C(Cn2ccnc2)OCc2ccc(Sc3ccccc3)cc2)c(Cl)c1 (stereo unspecified)
inactive: Potency (MKL-1) | Potency (MKL-2) | outcome (NIH3T3) | Potency (UISO) | Potency (WaGa) | Potency (C33A) | Potency (CAOV3) | Potency (CASKI) | Potency (Es-2) | Potency (HeLa) | Potency (Hek293T) | Potency (JEG-3) | Potency (OV90) | Potency (PA-1) | Potency (SKOV3) | Potency (Tov-21-G) | Potency (Tov112D) | activity change, negative = inhibition ([2]; HiBiT) -10.3% | activity change, negative = inhibition ([2]; Viability) -8.18%

CCOC(=O)c1c(C)n(C)c2ccc(O)cc12
inactive: Potency (MKL-1) | Potency (MKL-2) | outcome (NIH3T3) | Potency (UISO) | Potency (WaGa) | Potency (C33A) | Potency (CASKI) | Potency (Es-2) | Potency (HeLa) | Potency (Hek293T) | Potency (JEG-3) | Potency (OV90) | Potency (PA-1) | Potency (SKOV3) | Potency (Tov-21-G) | Potency (Tov112D) | activity, negative = cell killing [1, 3] -14.1% | activity, negative = cell killing [1, 4] -23.4% | Potency (astro)

COc1ccc2cc([C@H](C)C(=O)O)ccc2c1
inactive: Potency (MKL-1) | Potency (MKL-2) | outcome (NIH3T3) | Potency (UISO) | Potency (WaGa) | Potency (C33A) | Potency (CAOV3) | Potency (CASKI) | Potency (Es-2) | Potency (HeLa) | Potency (Hek293T) | Potency (JEG-3) | Potency (OV90) | Potency (PA-1) | Potency (SKOV3) | Potency (Tov-21-G) | Potency (Tov112D) | activity, negative = cell killing ([1]; at 20 µM (top of the series), tumour line C) -12.8% | activity, negative = cell killing ([1]; at 21.2 µM (top of the series), tumour line B) -16.1% | activity, negative = cell killing ([1]; at 21.2 µM (top of the series), tumour line D) -8.68% | Potency (astro)

O=C(O)CCNC(=O)c1ccc(N=Nc2ccc(O)c(C(=O)O)c2)cc1
inactive: Potency (MKL-1) | Potency (MKL-2) | outcome (NIH3T3) | Potency (UISO) | Potency (WaGa) | Potency (C33A) | Potency (CASKI) | Potency (Es-2) | Potency (HeLa) | Potency (Hek293T) | Potency (JEG-3) | Potency (OV90) | Potency (PA-1) | Potency (Tov-21-G) | Potency (Tov112D) | activity, negative = cell killing [1, 3] -6.99% | activity, negative = cell killing [1, 4] -11.2% | activity, negative = cell killing [1, 6] -28% | activity, negative = cell killing [1, 5] -6.53% | Potency (astro)

CN(c1nccc(=O)[nH]1)C1CCN(c2nc3ccccc3n2Cc2ccc(F)cc2)CC1
inactive: Potency (MKL-1) | Potency (MKL-2) | outcome (NIH3T3) | Potency (UISO) | Potency (WaGa) | Potency (C33A) | Potency (CAOV3) | Potency (CASKI) | Potency (Es-2) | Potency (HeLa) | Potency (Hek293T) | Potency (JEG-3) | Potency (OV90) | Potency (PA-1) | Potency (SKOV3) | Potency (Tov-21-G) | Potency (Tov112D) | activity, negative = cell killing [1, 3] -7.08% | activity, negative = cell killing [1, 4] -20% | activity, negative = cell killing [1, 5] -6.39% | Potency (astro)

COc1ccccc1N1CCN(CCN(C(=O)C2CCCCC2)c2ccccn2)CC1
inactive: Potency (MKL-1) | Potency (MKL-2) | outcome (NIH3T3) | Potency (UISO) | Potency (WaGa) | Potency (C33A) | Potency (CAOV3) | Potency (CASKI) | Potency (Es-2) | Potency (HeLa) | Potency (OV90) | Potency (PA-1) | Potency (SKOV3) | Potency (Tov-21-G) | Potency (Tov112D)

CC(C)c1nc(CN(C)C(=O)N[C@H](C(=O)N[C@@H](Cc2ccccc2)C[C@H](O)[C@H](Cc2ccccc2)NC(=O)OCc2cncs2)C(C)C)cs1
active: Potency ([1]; tumour line A) 17.8 µM
inactive: Potency (MKL-1) | Potency (MKL-2) | outcome (NIH3T3) | Potency (UISO) | Potency (WaGa) | Potency (C33A) | Potency (CASKI) | Potency (Es-2) | Potency (HeLa) | Potency (Hek293T) | Potency (JEG-3) | Potency (OV90) | Potency (PA-1) | Potency (SKOV3) | Potency (Tov-21-G) | Potency (Tov112D) | activity, negative = cell killing [1, 3] -7.95% and -4.95% | activity, negative = cell killing [1, 4] -23.9% and -23.8% | activity, negative = cell killing [1, 5] -26.2% and -16% | Potency (astro)

CCC(C)(Oc1ccc(C2(c3ccc(OC(C)(CC)C(=O)O)cc3)CCCCC2)cc1)C(=O)O (stereo unspecified)
inactive: Potency (MKL-1) | Potency (MKL-2) | outcome (NIH3T3) | Potency (UISO) | Potency (WaGa) | Potency (C33A) | Potency (CASKI) | Potency (Es-2) | Potency (HeLa) | Potency (Hek293T) | Potency (JEG-3) | Potency (OV90) | Potency (PA-1) | Potency (SKOV3) | Potency (Tov-21-G) | Potency (Tov112D) | activity, negative = cell killing [1, 3] -15.2% | activity, negative = cell killing [1, 4] -12.5% | activity, negative = cell killing [1, 6] -6.69% | activity, negative = cell killing [1, 5] -24.8% | Potency (astro)
